Measured values reported in the supplement of paper PMC10849652.
Targets with a hit are over-represented here; the source holds about 7,900 in all. About 0.6% of all pairs of compound and target were hits.

compound: Cc1ccc(-n2nc(C(C)(C)C)cc2NC(=O)Nc2ccc(OCCN3CCOCC3)c3ccccc23)cc1 [doramapimod]; test: log2 fold change, soluble protein after heating vs DMSO (PISA); higher = thermal stabilisation; K562 cells, 10 uM, 30 min; active = over 0.2 and 3.5 SD of the protein, either way, in both replicates (recomputed)
Outline: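 K562 cells at 2×10^6 cells/mL were exposed to 10 μM compound for 30 min, then aliquots were heated for 3 min across 48°C-58°C, pooled, and extracted in PBS containing 0.5% NP-40 at 4°C. The supernatant after 21,000xg for 90 min was taken as soluble protein and measured by TMTpro 16plex LC-MS/MS with channel sums equalised. Thermal stability is reported relative to control samples, with values from duplicates. Fold changes are given on a log2 scale.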

UniProt P28290, sequence (P28290 whole entry, looked up): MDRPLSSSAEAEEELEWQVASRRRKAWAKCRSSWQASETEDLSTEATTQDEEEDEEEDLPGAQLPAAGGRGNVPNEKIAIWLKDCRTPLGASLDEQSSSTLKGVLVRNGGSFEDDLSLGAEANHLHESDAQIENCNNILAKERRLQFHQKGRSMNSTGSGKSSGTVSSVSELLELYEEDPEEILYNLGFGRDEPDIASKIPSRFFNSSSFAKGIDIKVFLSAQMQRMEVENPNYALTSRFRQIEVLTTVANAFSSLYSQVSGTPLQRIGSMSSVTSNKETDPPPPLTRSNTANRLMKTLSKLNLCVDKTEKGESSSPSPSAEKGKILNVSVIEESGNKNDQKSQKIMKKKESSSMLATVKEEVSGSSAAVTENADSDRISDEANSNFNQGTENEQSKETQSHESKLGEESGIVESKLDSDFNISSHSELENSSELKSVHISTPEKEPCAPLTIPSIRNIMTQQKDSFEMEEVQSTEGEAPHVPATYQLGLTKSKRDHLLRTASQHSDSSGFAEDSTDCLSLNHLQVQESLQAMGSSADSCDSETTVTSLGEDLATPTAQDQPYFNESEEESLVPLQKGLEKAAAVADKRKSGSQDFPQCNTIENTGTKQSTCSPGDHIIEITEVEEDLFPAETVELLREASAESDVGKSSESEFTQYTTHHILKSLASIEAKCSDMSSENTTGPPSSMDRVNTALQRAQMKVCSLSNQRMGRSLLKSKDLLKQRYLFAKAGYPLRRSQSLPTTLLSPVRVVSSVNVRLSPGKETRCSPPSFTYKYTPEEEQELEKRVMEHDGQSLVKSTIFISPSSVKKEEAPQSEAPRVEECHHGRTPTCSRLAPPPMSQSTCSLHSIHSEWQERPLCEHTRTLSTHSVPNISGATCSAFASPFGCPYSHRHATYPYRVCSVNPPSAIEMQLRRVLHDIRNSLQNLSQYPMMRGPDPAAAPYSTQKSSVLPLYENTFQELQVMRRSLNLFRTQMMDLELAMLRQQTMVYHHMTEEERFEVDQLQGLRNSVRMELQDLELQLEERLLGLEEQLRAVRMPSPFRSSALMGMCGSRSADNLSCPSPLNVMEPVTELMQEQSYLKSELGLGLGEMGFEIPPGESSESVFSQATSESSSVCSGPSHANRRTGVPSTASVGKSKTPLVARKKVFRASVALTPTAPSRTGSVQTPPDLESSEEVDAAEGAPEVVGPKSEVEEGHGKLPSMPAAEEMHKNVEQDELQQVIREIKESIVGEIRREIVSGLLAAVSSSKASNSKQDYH
UniProt Q32MZ4, sequence (Q32MZ4 whole entry, looked up): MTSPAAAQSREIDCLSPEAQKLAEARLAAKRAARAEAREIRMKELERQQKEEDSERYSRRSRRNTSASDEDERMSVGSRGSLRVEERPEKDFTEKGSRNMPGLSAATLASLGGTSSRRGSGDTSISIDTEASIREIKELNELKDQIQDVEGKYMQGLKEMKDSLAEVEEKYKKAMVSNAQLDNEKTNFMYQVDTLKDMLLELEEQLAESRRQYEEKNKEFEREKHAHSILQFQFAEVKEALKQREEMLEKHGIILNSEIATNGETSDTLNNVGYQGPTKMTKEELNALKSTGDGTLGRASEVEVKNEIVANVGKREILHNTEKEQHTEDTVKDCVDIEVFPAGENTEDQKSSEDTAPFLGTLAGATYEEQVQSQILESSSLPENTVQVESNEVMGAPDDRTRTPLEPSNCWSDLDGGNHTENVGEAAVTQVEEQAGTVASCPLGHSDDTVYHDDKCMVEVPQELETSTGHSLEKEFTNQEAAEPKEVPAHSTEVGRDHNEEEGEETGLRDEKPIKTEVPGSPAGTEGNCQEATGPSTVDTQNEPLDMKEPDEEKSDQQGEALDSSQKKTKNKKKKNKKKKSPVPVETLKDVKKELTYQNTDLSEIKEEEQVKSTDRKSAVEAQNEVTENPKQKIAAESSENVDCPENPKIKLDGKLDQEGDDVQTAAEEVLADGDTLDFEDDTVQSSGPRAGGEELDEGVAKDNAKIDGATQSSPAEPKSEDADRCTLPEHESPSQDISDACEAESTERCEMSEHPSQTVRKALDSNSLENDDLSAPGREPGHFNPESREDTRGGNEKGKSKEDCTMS
UniProt Q12851, sequence (Q12851 whole entry, looked up): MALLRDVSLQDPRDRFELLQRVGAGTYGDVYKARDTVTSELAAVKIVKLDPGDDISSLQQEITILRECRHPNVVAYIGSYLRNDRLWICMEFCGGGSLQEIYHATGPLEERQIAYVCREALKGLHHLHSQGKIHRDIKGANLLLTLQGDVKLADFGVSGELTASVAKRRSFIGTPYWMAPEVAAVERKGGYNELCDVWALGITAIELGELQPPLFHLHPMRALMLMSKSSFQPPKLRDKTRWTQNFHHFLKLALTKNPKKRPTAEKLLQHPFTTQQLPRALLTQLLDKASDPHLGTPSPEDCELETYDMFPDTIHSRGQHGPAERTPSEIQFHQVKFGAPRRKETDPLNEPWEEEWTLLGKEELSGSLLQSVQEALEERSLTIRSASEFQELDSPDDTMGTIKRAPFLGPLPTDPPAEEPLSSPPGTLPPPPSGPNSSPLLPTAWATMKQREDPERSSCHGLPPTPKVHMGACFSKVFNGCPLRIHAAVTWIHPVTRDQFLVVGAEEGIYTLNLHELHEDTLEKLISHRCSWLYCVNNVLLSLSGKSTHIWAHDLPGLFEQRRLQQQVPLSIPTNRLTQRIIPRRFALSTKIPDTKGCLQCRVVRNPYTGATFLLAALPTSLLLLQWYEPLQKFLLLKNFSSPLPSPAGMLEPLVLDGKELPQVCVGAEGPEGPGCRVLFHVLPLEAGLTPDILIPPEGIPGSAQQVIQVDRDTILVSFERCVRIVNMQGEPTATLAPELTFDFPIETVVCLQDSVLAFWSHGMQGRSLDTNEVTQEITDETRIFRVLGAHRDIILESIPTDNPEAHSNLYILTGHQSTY
UniProt Q9UPY8, sequence (Q9UPY8 whole entry, looked up): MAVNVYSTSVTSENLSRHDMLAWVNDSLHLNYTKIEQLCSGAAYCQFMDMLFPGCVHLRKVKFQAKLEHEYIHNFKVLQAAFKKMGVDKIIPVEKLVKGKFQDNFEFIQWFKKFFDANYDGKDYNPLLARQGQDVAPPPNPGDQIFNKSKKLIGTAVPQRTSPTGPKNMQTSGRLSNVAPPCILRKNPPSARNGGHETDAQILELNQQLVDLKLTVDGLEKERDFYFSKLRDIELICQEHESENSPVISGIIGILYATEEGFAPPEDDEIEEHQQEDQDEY
UniProt Q8WYH8, sequence (Q8WYH8 whole entry, looked up): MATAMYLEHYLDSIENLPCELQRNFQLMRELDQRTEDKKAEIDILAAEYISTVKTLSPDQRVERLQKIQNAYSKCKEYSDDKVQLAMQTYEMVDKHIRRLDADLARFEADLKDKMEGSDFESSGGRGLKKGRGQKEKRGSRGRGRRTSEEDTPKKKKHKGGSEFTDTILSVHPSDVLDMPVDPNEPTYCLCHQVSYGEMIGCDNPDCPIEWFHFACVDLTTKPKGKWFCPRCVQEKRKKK
UniProt P13473, sequence (P13473 whole entry, looked up): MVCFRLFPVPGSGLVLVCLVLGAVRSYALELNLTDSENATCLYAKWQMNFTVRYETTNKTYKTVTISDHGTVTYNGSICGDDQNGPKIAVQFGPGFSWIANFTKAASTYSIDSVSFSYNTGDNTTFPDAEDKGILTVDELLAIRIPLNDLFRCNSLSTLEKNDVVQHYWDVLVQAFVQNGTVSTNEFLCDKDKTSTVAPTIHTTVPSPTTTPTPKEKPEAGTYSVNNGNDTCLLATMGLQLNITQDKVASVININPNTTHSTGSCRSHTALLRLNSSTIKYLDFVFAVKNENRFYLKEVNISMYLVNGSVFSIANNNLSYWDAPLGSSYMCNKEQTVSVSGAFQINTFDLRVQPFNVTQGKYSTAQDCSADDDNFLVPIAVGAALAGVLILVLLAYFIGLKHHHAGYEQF
UniProt P43361, sequence (P43361 whole entry, looked up): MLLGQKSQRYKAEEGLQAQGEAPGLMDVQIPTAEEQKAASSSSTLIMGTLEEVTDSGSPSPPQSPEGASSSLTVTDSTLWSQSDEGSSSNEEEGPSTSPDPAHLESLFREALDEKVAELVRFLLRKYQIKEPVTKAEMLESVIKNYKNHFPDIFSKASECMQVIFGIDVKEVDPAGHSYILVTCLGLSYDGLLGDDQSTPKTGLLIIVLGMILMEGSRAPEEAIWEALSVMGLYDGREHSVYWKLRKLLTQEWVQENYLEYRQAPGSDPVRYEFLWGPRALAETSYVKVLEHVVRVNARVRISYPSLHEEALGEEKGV
UniProt Q9Y4K4, sequence (Q9Y4K4 whole entry, looked up): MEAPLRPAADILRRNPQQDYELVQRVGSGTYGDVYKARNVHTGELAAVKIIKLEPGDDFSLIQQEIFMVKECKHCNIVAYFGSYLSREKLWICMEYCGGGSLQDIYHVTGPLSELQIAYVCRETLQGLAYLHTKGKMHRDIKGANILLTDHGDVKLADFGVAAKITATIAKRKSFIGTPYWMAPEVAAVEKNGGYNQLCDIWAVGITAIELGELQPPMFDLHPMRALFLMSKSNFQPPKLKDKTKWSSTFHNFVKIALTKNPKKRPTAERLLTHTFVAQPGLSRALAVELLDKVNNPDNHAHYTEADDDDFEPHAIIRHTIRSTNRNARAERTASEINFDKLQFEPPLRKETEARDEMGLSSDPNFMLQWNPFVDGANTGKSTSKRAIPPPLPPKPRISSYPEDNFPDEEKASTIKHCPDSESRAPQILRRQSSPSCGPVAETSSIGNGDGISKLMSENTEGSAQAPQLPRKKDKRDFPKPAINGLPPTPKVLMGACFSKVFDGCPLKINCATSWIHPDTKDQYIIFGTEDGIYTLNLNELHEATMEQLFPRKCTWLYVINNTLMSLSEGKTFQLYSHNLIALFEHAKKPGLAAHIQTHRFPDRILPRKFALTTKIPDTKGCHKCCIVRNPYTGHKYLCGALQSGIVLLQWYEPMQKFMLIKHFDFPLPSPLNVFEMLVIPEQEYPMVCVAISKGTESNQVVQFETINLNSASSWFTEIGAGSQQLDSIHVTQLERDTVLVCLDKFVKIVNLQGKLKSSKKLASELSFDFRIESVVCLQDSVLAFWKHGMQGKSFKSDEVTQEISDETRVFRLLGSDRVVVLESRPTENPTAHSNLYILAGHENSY

Target | log2 fold change
ITPRID2 (UniProt P28290) | -0.056 (inactive)
LAMP2 isoform 2 (UniProt P13473) | 0.002 (inactive)
MFSD8 (UniProt Q8NHS3) | 0.131 (inactive)
MAP2K5 (UniProt Q13163) | 0.053 (inactive)
MAP4K2 (UniProt Q12851) | -0.091 (inactive)
MGRN1 isoform 2 (UniProt O60291) | 0.012 (inactive)
IKZF1 (UniProt R9R4D9) | 0.235 (inactive)
KIZ (UniProt Q2M2Z5) | 0.071 (inactive)
MAP4K5 (UniProt Q9Y4K4) | -0.064 (inactive)
MAPRE3 isoform 2 (UniProt Q9UPY8) | 0.007 (inactive)
MAPK7 (UniProt Q13164) | 0.057 (inactive)
LRRFIP1 isoform 4 (UniProt Q32MZ4) | -0.016 (inactive)
LDLRAP1 (UniProt Q5SW96) | 0.18 (inactive)
MBLAC1 (UniProt A4D2B0) | 0.169 (inactive)
ING5 (UniProt Q8WYH8) | -0.019 (inactive)
MAGEA8 (UniProt P43361) | 0.037 (inactive)
